Only some compounds are listed: those with a hit (about 3% of all), similar ones and a draw of the others.
Imprint erasure = genomic imprint erasure induction. mouse ES Peg3-LacZ reporter, beta-gal luminescence, 40 h. Potency, µM (top dose mostly 60.7 µM), for inactives: at the top dose activity change, positive = activation, usual class: activators. 110,000 tested, 0.02% active. AID 1948
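Gelatin-coated wells received 300 freshly trypsinized female ES cells with a Peg3LacZ-Neo reporter on the maternal allele, then incubated 40 hours at 37C. BetaGlo was added for 5 minutes at room temperature before a single luminescence read.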
IkB sig inh = IkB pathway inhibition in ABC-DLBCL cells; ABC-DLBCL IkBa-CBG/CBR dual luciferase ratio, 4 h; response scale: scaled: untreated 0%, proteasome inhibitor 100%; Potency, µM (series often up to 57.1 µM), without a hit: top-dose IkBa stabilization activation; 110,000 tested, 0.04% active; AID 445; active means well fitted curve in the direction sought with a large enough effect in the signal ratio, not every such curve was filed as active; inconclusive means small, poorly fitted or top-dose-only effect, or a change in a side signal; the % refers to the signal ratio;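 further: the direction sought is a rising ratio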
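Curves were fitted separately to fusion (green), unfused (red) and ratio luminescence, then classed by r2, magnitude and activity. Cells: OCI-Ly3, 4 h compound plus doxycycline at 37C; 10 uM MG-132 defined full response.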
CRE Fsk mod = CRE-bla signaling modulation under forskolin stimulation; CHO CRE-bla reporter (cAMP response element driving beta-lactamase), forskolin EC10, beta-lactamase ratio; Potency, µM (titrated, usually from 38.2 µM), for the others: at the top dose activity change, negative = inhibition, hits mostly activators; 71,000 tested, 2.5% active; AID 662; active means well fitted activation curve with a large enough effect in the signal ratio, with a control signal flat, not every such curve was filed as active; inconclusive means small, poorly fitted or top-dose-only effect, or effect the other way, or a change in a side signal; the % refers to the signal ratio; further: % of control where 0% means no effect
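Using CellSensor CRE-bla CHO cells in Opti-MEM with 0.5% dialyzed FBS, compounds were titrated with EC10 NKH 477 for 3 h at 37 °C. CCF4 ratio (460/530 nm) gave %Activity; AC50 derived.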
p53ts 39C tox = cytotoxicity in p53ts cells at nonpermissive temperature. AID 902. H1299-p53A138V viability at 39C, ATP luminescence, 24 h. 130,000 tested, 1.5% active. Potency, µM (highest dose often 46.1 µM), for the others: at the highest dose activity change, negative = cell killing, most hits filed as cytotoxic; further: on the % scale 0 is the no-effect control and ±100 the full control effect; nearly all actives have a fitted effect of over 55% in size
p53ts 32C kill = p53ts cell cytotoxicity, permissive temperature | Potency, µM (highest dose often 46.1 µM), without a hit: at the top dose activity change, negative = cytotoxicity, actives largely listed as cytotoxic | 130,000 tested, 0.93% active | H1299-p53A138V at 32C, ATP luminescence viability, 24 h;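 further: 0% = DMSO and -100% = full killing by reference compound; nearly all actives have a fitted effect of over 55% in size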
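Cells: H1299 p53ts (A138V), 600/well, pre-incubated 16–30 h at 37C. Cpd up to 46 uM, 24 h, 32C. Readout: ATPlite luminescence, 20 min RT. Normalization: DMSO vs tamoxifen 100 uM. AC50 by Hill equation.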
* = called active by the depositor; ? = inconclusive; · = no result given; ! = not active in a repeat; [ ] = another dose, or the depositor's remark. Unless noted, the call rests on the fitted dose curve; in most records, active means well fitted curve in the direction sought with a large enough effect; inconclusive means small, poorly fitted or top-dose-only effect, or another doubt; inactive means no such curve, though single readings can be large; an effect the other way counts as inactive or inconclusive. Potency means the concentration at half of the fitted maximal effect.

SMILES	Imprint erasure	IkB sig inh	CRE Fsk mod	p53ts 39C tox	p53ts 32C kill
Cc1nnc(N2CCN(C(=O)Nc3cc(F)ccc3F)CC2)c2nn(-c3ccc(Cl)cc3)c(C)c12	-10%[10.9 µM]	-5%	·	13µM*	?
Cc1nc2cc(NC(=O)N3c4ccccc4CC3C)ccc2n1C (centres undefined)	-66%	3%	-6%	5µM*	6.3µM*
Nc1nc(Nc2cccc(F)c2)nc2ccccc12	-86%	0%	-9%	13µM*	?
CC/C(=C(\c1ccccc1)c1ccc(OCCN(C)C)cc1)c1ccccc1	-15%	?	?	32µM*!	32µM*!
COc1cccc(NC(=O)CCc2nc(-c3cc(OC)c(OC)c(OC)c3)no2)c1	-6%[10.9 µM]	?	·	2%	-3%
CCCS(=O)(=O)c1c(S(=O)(=O)CCC)c2cc(C(C)(C)C)ccn2c1C(=O)c1ccccc1	-13%[10.9 µM]	?	·	15%	14%
O=c1c2ccccc2nnn1CSc1nnc(-c2cccs2)n1Cc1ccccc1	-15%	?	?	?	?
CCC(C)NC(=O)Cn1c(=O)n(Cc2ccc(C(=O)NCc3ccc(C)cc3)cc2)c(=O)c2ccccc21 (centres undefined)	12%[10.9 µM]	1%	·	20µM*	?
Cc1ccc(S(=O)(=O)c2c(C)nn(C(C)(C)C)c2OC(=O)c2ccc(Br)o2)cc1	-25%	?	?	-21%	10µM*
CN(C)c1ncnc2ccc(-c3ccoc3)cc12	-39%	-3%[11.4 µM]	-18%	-6%	8%
CCN1CCN(C(=O)c2cnn3c(C(F)F)cc(-c4ccc(C)cc4)nc23)CC1	-6%	-1%	18%	-5%	1%
Cc1cc(C)c(/C=C/c2onc(C)c2S(=O)(=O)N2CCC(C(=O)N3CCN(c4ccccc4)CC3)CC2)c(C)c1	-4%[10.9 µM]	-1%	·	-17%	0%
Fc1ccc(Cn2c(-c3cccc(Br)c3)nc3ccccc32)cc1	-5%[10.9 µM]	?	·	-8%	3%
CCCCOc1ccc(C(=O)Nc2cccc(C)n2)cc1	3%	?	12%	16µM*	13µM*
Cc1cccn2c(=O)c3cc(C(=O)NCc4cccnc4)c(=N)n(C(C)C)c3nc12	-6%	2%	13µM*	7%	2%
COc1ccc(OC)c(NC(=O)c2cccc3c2C(=O)N(C2CCCCC2)C3)c1	-1%[10.9 µM]	?	·	15%	10%
CCCS(=O)(=O)N1CC(=O)N(c2ccccc2F)C(C)(C(=O)NC2CCCCCC2)C1 (centres undefined)	·	·	·	·	-3%
Fc1ccc(Cc2cn3cc(-c4ccc(Cl)cc4)nc3s2)cc1	-7%[10.9 µM]	4%	·	-10%	?
CC(C)Cn1c(-c2ccccc2Cl)nc2ccccc21	-14%[10.9 µM]	?	·	-20%	-6%
Cc1cc(C)nc(N(C#N)CC(=O)N2CCC(C(N)=O)CC2)n1	-62%	-2%	-1%	8%	4µM*
Cc1ccc(C)c(Nc2nn3c(=O)c4cc5c(cc4nc3s2)OCO5)c1	-5%[10.9 µM]	?	·	-5%	-17%
CCOC(=O)c1cnc(SCC(=O)Nc2sc(C)c(C)c2C#N)nc1N	·	-1%	7%	5%	-1%
CCn1c(=O)c2c(n3cnnc13)-c1ccccc1CC21CCCCC1	-6%	0%	3.2µM*	0%	-4%
CCc1cccc(NC(=O)CCc2c(C)nc3c(c2C)c(=O)n(C)c(=O)n3C)c1	-9%[10.9 µM]	-2%	·	?	-6%
O=C(Nc1ccc(Cl)cc1)N1CCC(c2ccccc2)C1 (centres undefined)	-18%[10.9 µM]	?	·	13µM*	?
SMILES	Imprint erasure	IkB sig inh	CRE Fsk mod	p53ts 39C tox	p53ts 32C kill
COc1ccccc1C1CC(=O)Oc2cc3c(cc21)OCO3 (centres undefined)	3%	·	·	·	·
c1ccc2c(c1)nnn1c3ccccc3nc21	-89%	-7%	10µM*	?	?
Cc1csc(SCc2nc3sc4c(c3c(=O)[nH]2)CCC4)n1	-8%	0%	0%	3%	-9%
CC1CCCN(CCCNC(=O)c2ccc3c(c2)N(Cc2cccc(Cl)c2)C(=O)c2ccccc2S3(=O)=O)C1 (centres undefined)	-17%[10.9 µM]	0%	·	13µM*	3%
Cn1c(C(=O)NCCCN2CCCC2=O)cc2c(=O)n3ccccc3nc21	0%	-2%	5µM*	-12%	-4%
CCOc1ccccc1N1CC(c2nc3ccccc3n2CCCOc2ccccc2OC)CC1=O (centres undefined)	-8%[10.9 µM]	3%	·	-22%	-17%
CN=c1scc(-c2cccs2)n1/N=C/c1ccc(O)c(O)c1O	·	·	·	6.3µM*	·
CC(C)Cn1c(/C=C/c2ccc(F)cc2)nc2ccccc21	-9%[10.9 µM]	?	·	10µM*	13µM*
COc1ccc(S(=O)(=O)c2nnn(-c3ccccc3F)c2C)cc1	7%[10.9 µM]	0%	·	-2%	-2%
Cc1ccc(NC2=CC(=O)C(=O)c3ccccc32)cc1	·	·	·	3.2µM*	?
COc1ccc(-c2cc(C(F)F)n3ncc(C(=O)N4CCN(C(=O)c5ccco5)CC4)c3n2)cc1	-7%	-7%	16µM*	0%	3%
COc1cccc(Nc2cc(C)nc3nc(C)nn23)c1	-13%	3%	13µM*	5%	2%
COc1ccc(CCNC(=O)c2c[nH]c3ccccc3c2=O)cc1OC	-6%	0%	10µM*	-13%	0%
O=C1c2ccccc2C(=O)C1c1ccnc2ccccc12	·	·	·	5.6µM*	?
Cn1nnc(NC(=O)c2ccc3ccccc3c2)n1	·	·	·	-19%	?
Cc1ccc(C(=O)Nc2c(C(=O)NCc3ccc(Cl)cc3)sc3nc(C)cc(C)c23)cc1	-9%[10.9 µM]	?	·	?	?
CNC(=O)CCc1nc(-c2ccc(C(C)(C)C)cc2)no1	-26%	2%	?	?	13µM*
COCCn1c(=O)c(-c2ccc(Cl)cc2)nc2cnc(N(C)C)nc21	-13%	-3%[11.4 µM]	?	5%	-3%
CCc1nc(NCC2CCCO2)c2oc3ccccc3c2n1 (centres undefined)	-12%	2%	?	6%	-4%
COc1ccc(Oc2ncc3nc(-c4ccc(Cl)cc4)c(=O)n(C[C@H]4CCCO4)c3n2)cc1	-11%	8%[11.4 µM]	?	2%	-8%
O=c1cc(-c2ccccc2O)oc2cc(O)ccc12	·	·	·	?	-28%
O=C(OCc1ccccc1F)c1ccc(-c2nnn(Cc3ccccc3)n2)cc1	-6%[10.9 µM]	-3%	·	15%	-1%
c1cncc(-c2nccc(NCc3cccs3)n2)c1	?	3%[11.4 µM]	2.5µM*	-14%	-2%
CC(C)CCNC(=O)c1cnn2c(C(F)(F)F)cc(-c3ccco3)nc12	-27%	-1%	5µM*	21%	2%

Screening results (PubChem BioAssay)
